Compounds with a hit are over-represented: about 2.4% of the library has one in this group of screens.
Pol eta inh-1 = blocks human DNA polymerase eta activity | Q9Y253 | recombinant Pol eta, fluorescent DNA replication assay | Potency, µM (top dose mostly 114 µM), for inactives: at the top dose activity change, negative = inhibition, hits mostly inhibitors | hit rate 1.2% among 390,000 | AID 588591; note: potency is the fitted concentration of half-maximal effect; % is set by controls: 0 for no effect and ±100 for the full control effect
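Pol eta at 10 nM preincubated with compounds 15 min at room temperature; reaction started with fluorescent substrate (50 nM final) and read kinetically at 0 and 10 min.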
POLB inh = blocks human DNA polymerase beta activity. P06746. Potency, µM (titrated, usually from 114 µM), without a hit: at the highest dose activity change, negative = inhibition, usual class: inhibitors. hit rate 1.3% among 340,000. AID 485314. Pol beta primer extension/strand displacement, fluorescence kinetic; note: potency is the fitted concentration of half-maximal effect; % is set by controls: 0 for no effect and ±100 for the full control effect
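Preincubation: enzyme (10 nM) with compound, 15 min, RT. Reaction: substrate added to 50 nM final. Reads: 0 and 10 min. Analysis: normalized, Hill fit.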
Pol kappa inh-1 = DNA polymerase kappa (human) inhibition | Potency, µM (doses to about 107 µM), for the others: at the highest dose activity, negative = inhibition, most hits filed as inhibitors | Q9UBT6 | purified Pol kappa, fluorescent DNA synthesis assay, 10 min | hit rate 0.53% among 400,000; note: potency is the fitted concentration of half-maximal effect; % is set by controls: 0 for no effect and ±100 for the full control effect
Target sequence (Q9UBT6 whole entry, looked up): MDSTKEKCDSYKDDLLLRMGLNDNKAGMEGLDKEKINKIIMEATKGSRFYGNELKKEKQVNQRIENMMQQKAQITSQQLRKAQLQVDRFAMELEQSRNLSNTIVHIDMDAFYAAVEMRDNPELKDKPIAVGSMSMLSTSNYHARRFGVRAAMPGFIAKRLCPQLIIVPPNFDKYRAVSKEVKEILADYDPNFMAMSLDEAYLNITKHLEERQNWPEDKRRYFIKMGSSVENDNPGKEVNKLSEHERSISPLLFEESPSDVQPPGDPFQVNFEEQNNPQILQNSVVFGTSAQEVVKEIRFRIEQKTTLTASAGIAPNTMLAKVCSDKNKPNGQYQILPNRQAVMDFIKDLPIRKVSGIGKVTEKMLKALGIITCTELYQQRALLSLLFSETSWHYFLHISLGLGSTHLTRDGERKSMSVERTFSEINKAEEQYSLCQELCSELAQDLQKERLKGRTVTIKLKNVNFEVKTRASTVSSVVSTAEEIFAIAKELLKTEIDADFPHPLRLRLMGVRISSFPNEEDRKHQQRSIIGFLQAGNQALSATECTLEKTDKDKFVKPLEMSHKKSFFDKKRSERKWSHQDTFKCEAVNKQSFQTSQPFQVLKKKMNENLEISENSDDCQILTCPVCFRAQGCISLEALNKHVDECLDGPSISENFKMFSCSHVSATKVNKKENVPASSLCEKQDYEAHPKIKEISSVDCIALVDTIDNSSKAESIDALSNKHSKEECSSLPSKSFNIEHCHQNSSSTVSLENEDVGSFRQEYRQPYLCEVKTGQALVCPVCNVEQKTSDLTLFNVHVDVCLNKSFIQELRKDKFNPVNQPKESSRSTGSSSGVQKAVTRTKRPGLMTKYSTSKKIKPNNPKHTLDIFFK
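Here, compound and 10 nM enzyme are combined for 15 min at room temperature; adding 50 nM substrate (final) starts DNA synthesis, tracked by fluorescence at 0 and 10 min against buffer-only wells.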
WRN inhibitor = inhibitors of human WRN helicase | hit rate 0.46% among 360,000 | Potency, µM (doses to about 114 µM), without a hit: at the top dose activity change, negative = inhibition, hits mostly inhibitors | WRN helicase unwinding, fluorescent forked duplex, kinetic | Q14191; note: potency is the fitted concentration of half-maximal effect; % is set by controls: 0 for no effect and ±100 for the full control effect; nearly all actives have a fitted effect of over 55% in size
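Fluorescence dequenching readout, ex 525 nm/em 598 nm, kinetic mode: forked duplex DNA (100 nM final) with adjacent fluorophore and quencher unwound by WRN (20 nM final) with 2 mM ATP. Compound preincubation 15 min, room temperature.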
POLI inh = inhibitors of human DNA polymerase iota; Pol iota fluorescent replication assay, 10 min; Potency, µM (series often up to 115 µM), without a hit: top-dose activity, negative = inhibition, actives largely listed as inhibitors; hit rate 1% among 390,000; AID 588590; note: potency is the fitted concentration of half-maximal effect
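Fluorescent replication assay read twice, at 0 min and 10 min after adding 50 nM (final) substrate. Enzyme (10 nM) and compounds were first incubated 15 min at room temperature; enzyme-free buffer wells were negative controls.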
FEN1 inh = inhibitors of human flap endonuclease 1 | Potency, µM (doses to about 114 µM), inactives show at the highest dose activity change, negative = inhibition, actives largely listed as inhibitors | AID 588795 | hit rate 0.35% among 390,000 | P39748 | Recombinant FEN1 flap cleavage, fluorescence, 15 min; note: potency is the fitted concentration of half-maximal effect; % is set by controls: 0 for no effect and ±100 for the full control effect; nearly all actives have a fitted effect of over 65% in size
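Reaction started by adding substrate (50 nM final) to 10 nM enzyme after 15 min room-temperature compound preincubation. Reads at 0 and 15 min, with data normalized and fitted to a four-parameter Hill equation.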
GALK inh confirm = galactokinase (human) inhibition, confirmation. shares compounds with Pol eta inh-1. hit rate 70% among 150. Potency, µM (highest dose often 115 µM), without a hit: top-dose activity, negative = inhibition, hits mostly inhibitors. purified GALK, Kinase-Glo ATP depletion luminescence. AID 2015
GALK redox cs = redox cycling activity in phenol red-HRP assay. shares compounds with Pol eta inh-1. Phenol red-HRP H2O2 redox cycling, absorbance 600 nm. Potency, µM (titrated, usually from 115 µM), without a hit: at the top dose activity change, negative = H2O2 signal, actives largely listed as inhibitors. hit rate 40% among 150. AID 2035
HEK293 viability = reduces HEK-293 cell viability in GALK counter-screen. Potency, µM (doses to about 46.1 µM), for inactives: top-dose activity change, negative = cytotoxicity, usual class: inhibitors. HEK-293 viability, ATP luminescence (CellTiter-Glo), 24/48 h. hit rate 10% among 170. shares compounds with Pol eta inh-1; note: potency is the fitted concentration of half-maximal effect; % is set by controls: 0 for no effect and ±100 for the full control effect
Pol kappa inh-2 = confirmation of human DNA polymerase kappa inhibitors. shares compounds with Pol eta inh-1. purified Pol-kappa, fluorescent strand-displacement substrate. Potency, µM, hits mostly inhibitors. hit rate 76% among 920. AID 720501; note: potency is the fitted concentration of half-maximal effect
Pol eta inh-2 = Pol eta (human) inhibition, cherry-pick confirmation; Pol eta primer extension, TAMRA/BHQ fluorescence, 10 min; shares compounds with Pol eta inh-1; AID 720502; Potency, µM, most hits filed as inhibitors; hit rate 64% among 2,600; note: potency is the fitted concentration of half-maximal effect
Numbers without * were called inactive; ? = inconclusive; . = no result given; [ ] = remark or other dose. Calls come from the whole dose curve; as a rule, active = well fitted curve in the direction sought with a large enough effect; inconclusive = small, poorly fitted or top-dose-only effect, or another doubt; inactive = no such curve, though single readings can be large; an effect the other way counts as inactive or inconclusive.

SMILES	Pol eta inh-1	POLB inh	Pol kappa inh-1	WRN inhibitor	POLI inh	FEN1 inh	Pol eta inh-2	others
Cc1snc(S(=O)(=O)/C(C#N)=N/Nc2cccc(C(F)(F)F)c2)c1C#N	1%	21%	-21%	-29%	-2%	0%	.	GALK inh confirm=24µM*;GALK redox cs=1%;HEK293 viability=11%
CCOc1ccc(C(=O)c2cn(CC(=O)Nc3cc(OC)cc(OC)c3)c3ccc(F)cc3c2=O)cc1	?	14µM*	-15%	.	?	-10%	.	Pol kappa inh-2=?
CCN1/C(=C/C=C/C=C/C=C/c2sc3ccccc3[n+]2CC)Sc2ccccc21	-16%	-10%	-2%[60.1 µM]	-30%	?	-17%	.
CCCN(CCC)C(=O)Cn1c(SCc2cccc(F)c2)nc2cccnc21	-11%	-16%	-14%	.	26%	0%	.
Cc1[nH][nH]c(=O)c1C(c1ccc(-c2ccc(Cl)c(C(=O)O)c2)o1)c1c(C)[nH][nH]c1=O	10µM*	-25%	50µM*	?	3.2µM*	?	60*	GALK inh confirm=?;GALK redox cs=4.7µM*;HEK293 viability=-7%;Pol kappa inh-2=24*
COc1cccc(NC(=O)Cc2ccccc2)c1	-3%	2%	11%	7%	21%	-4%	.
O=C(O)c1cc(-c2ccc(-c3c(-c4ccc5c(c4)OCO5)noc3-c3ccsc3)cc2)nc2ccccc12	79µM*	-15%	-30%	?	?	-23%	.	Pol kappa inh-2=?
Cc1ccc(/C=C/c2nc3ccccc3n2S(=O)(=O)c2cccc(Cl)c2)cc1	-8%	-12%	-5%[60.1 µM]	.	-28%	-14%	.
N=C1/C(=C\c2ccc(OC(=O)c3ccc(F)cc3)cc2)C(=O)N=C2SC(N3CCCC3)=NN12	56µM*	-1%	-27%	-10%[11.6 µM]	-12%	10%	.	Pol kappa inh-2=67*
COc1cccc(-c2ccc3ncnc(NC4CC4)c3c2)c1	.	.	1%[60.1 µM]	.	.	.	.
CCCC[n+]1ccn(-c2nc3ccccc3nc2[N-]S(=O)(=O)c2ccccc2)c1	-7%	3%	-2%	-4%	?	0%	.
Cc1ccc(N=C2NC(=O)/C(=C/C=C/c3ccco3)S2)cc1	10µM*	22µM*	20µM*	35µM*	3.2µM*	50µM*	67*
O=C(Nc1ccc2nc3n(c(=O)c2c1)CCCCC3)c1c(F)ccc([N+](=O)[O-])c1F	16µM*	15%	8%	-27%[11.6 µM]	?	-18%	48*
C/C(N)=C(/C#N)C(=O)COC(=O)C1Cc2ccccc2CN1S(C)(=O)=O (stereo not drawn)	20µM*	40µM*	?	-32%	22µM*	0%	67*
COc1cccc(C(=O)Nc2nc(-c3nnn(-c4ccccc4C(F)(F)F)c3C)ns2)c1	-6%	37%	21%	.	-2%	-6%	.
COc1cccc(-c2nccc(NCc3ccccc3)n2)c1	.	.	-14%[60.1 µM]	.	.	.	.
COc1ccc(OC)c([C@@H]2Nc3ccc(C(=O)O)cc3[C@@H]3C=CC[C@@H]32)c1	35µM*	-1%	-2%[60.1 µM]	.	-7%	-20%	85*	Pol kappa inh-2=34*
Cc1ccc(C(=O)COC(=O)c2cc(=O)[nH]c3ccccc23)cc1C	50µM*	6%	-14%	-8%[11.6 µM]	26%	-13%	67*
CSc1cccc(N2CC(C(=O)N(CC(C)C)c3c(N)n(Cc4ccccc4)c(=O)[nH]c3=O)CC2=O)c1 (stereo not drawn)	25µM*	.	?	-10%[11.6 µM]	?	-1%	?
Cc1cc(N)n(-c2ccc(Oc3ccccc3)c(S(=O)(=O)O)c2)n1	18µM*	14µM*	?	-36%	?	7%	.	Pol kappa inh-2=?
O=S(=O)(c1ccccc1)N1CCC2(CCCN(Cc3nccs3)C2)CC1	.	.	-7%[60.1 µM]	.	.	.	.
Cc1ccc(NC(=O)CN(C)S(=O)(=O)c2ccc3[nH]c(=O)oc3c2)c(C)c1	79µM*	?	-8%	-18%[11.6 µM]	-7%	-5%	27*
CSC1=NSC2=NC(=O)/C(=C\c3cccs3)C(=N)N12	-1%	1%	-10%	-18%	24%	4%	.
O=C(O)c1ccc(Cn2cc(/C=C\[N+](=O)[O-])c3ccccc32)o1	22µM*	?	?	?	8.9µM*	-23%	76*
CCc1cnc2ccccc2c1/C=C/c1ccc(N(C)C)cc1	.	.	-20%	.	-15%	-32%	.
SMILES	Pol eta inh-1	POLB inh	Pol kappa inh-1	WRN inhibitor	POLI inh	FEN1 inh	Pol eta inh-2	others
NC(=O)N/N=C/c1ccc(-c2ccc(S(=O)(=O)Nc3ncccn3)cc2)o1	35µM*	.	?	-7%[11.6 µM]	?	-10%	67*	Pol kappa inh-2=38*
NC1=CC(=O)C(=O)c2ccccc21	?	.	-10%	-24%	?	-23%	.
CC(=O)C(=O)O	.	.	-6%[60.1 µM]	.	.	.	.
Nc1nc(SCC(=O)Nc2cc(Cl)c(Cl)cc2Cl)n[nH]1	-6%	.	-7%	9%	71%	0%	.
COC(=O)CCC(=O)OC1(C)C(=O)C2=CN(Cc3ccc4c(c3)OCO4)C(c3ccc(OC)cc3)=CC2=C(Br)C1=O (stereo not drawn)	-11%	.	-22%	-3%	?	1%	.
COc1ccc(N(CC(=O)NCCc2ccccc2)S(=O)(=O)c2ccccc2)c(OC)c1	-25%	-3%	-6%	.	?	8%	.
Cc1cccc(CN2CC34C=CC(CC3S2(=O)=O)O4)c1 (stereo not drawn)	.	.	9%	.	9%	-14%	.
CCOc1ccc(CCNC(=O)C2CC(C)=CCC2C(=O)O)cc1OCC (stereo not drawn)	28µM*	25µM*	-26%	-5%[11.6 µM]	?	-4%	54*
CC(Oc1ccccc1)C(=O)N1CCN(Cc2cc(=O)n3nc(-c4ccccc4Cl)sc3n2)CC1 (stereo not drawn)	-2%	40%	-13%[60.1 µM]	.	-1%	-11%	.

Source: PubChem BioAssay (National Center for Advancing Translational Sciences (NCATS))
